Results as given in PubChem BioAssay AID977607 (Broad Institute, 2014).
Screen size: about 1,500 compounds; about 460 (31%) were called active. About 1% were inconclusive and are not listed.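 Rule for the calls: active = curve reaches 40% activation over neutral controls at an AC40 no higher than the top valid tested concentration; inconclusive = no clear call, values can overlap the other calls; inactive = signal moving opposite to the expected increase, and the rest.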 A selection follows. Entries with a potency or affinity are not part of this list.

assay: activators of glucose-dependent insulin secretion, dose response, cell-based, INS-1E, Gaussia luciferase, luminescence, cherry-pick, set 2 (AID 977607); details: INS-1E GLuc insulin secretion reporter, 2-3 h, stronger effect = higher value; at 35 µM, 100% = signal doubled over neutral wells unless noted;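 note: 0% = median of the plate neutral control wells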

Max activation, inactive:
C=CCc1ccccc1Oc1cc(OC)nc(N)n1 -22% [at 1.2 µM, 100% = signal doubled over neutral wells], COc1ccc(CCNC(=O)C(=O)c2c(C)n(C)c3ccccc23)cc1OC -13.8% [at 1.2 µM, 100% = signal doubled over neutral wells], CCC(C)c1ccccc1OCCn1ccnc1 (stereo not given) 16.6% [at 0.005 µM, 100% = signal doubled over neutral wells], COc1ccc(OCCCCN(C)Cc2ccccc2)cc1 -18.5% [at 1.2 µM, 100% = signal doubled over neutral wells], CCC(=O)Nc1sc(Cc2ccc3c(c2)OCO3)c(C)c1C(N)=O -24.2% [at 0.0016 µM, 100% = signal doubled over neutral wells], O=C(N/N=C/c1ccc2c(c1)OCO2)c1ccc(Cl)cc1Cl -37.2%, O=C(Nc1ccc(F)cc1)c1cccnc1Oc1ccccc1 21.8%, CC(C)CCN1CC(O)=C(c2nc(-c3ccc(Cl)cc3)cs2)C1=N -11.3% [at 0.005 µM, 100% = signal doubled over neutral wells], CCCn1c(C)cc(C)c(C#N)c1=O -11.7% [at 1.2 µM, 100% = signal doubled over neutral wells], O=C(O)CC(CC(=O)Nc1ccc(C(=O)O)cc1)c1ccccc1 (stereo not given) 11.8% [at 3.8 µM, 100% = signal doubled over neutral wells], CCNc1nc(Oc2ccc(C#N)cc2)cc(C(F)(F)F)n1 -19% [at 0.135 µM, 100% = signal doubled over neutral wells], O=S(=O)(NCc1ccccc1)c1ccc(-n2cccn2)cc1 32% [at 0.135 µM, 100% = signal doubled over neutral wells], Cc1ccc2c(c1)N(C(C)C(=O)NCc1cccs1)C(=O)CO2 (stereo not given) 15.9% [at 0.42 µM, 100% = signal doubled over neutral wells], CN1CCCC1CCNC1C2CC3CC(C2)CC1C3 (stereo not given) -20.8% [at 0.135 µM, 100% = signal doubled over neutral wells], Cc1ccc(-n2nc3c(c2NC(=O)C2CC2)CS(=O)(=O)C3)cc1 -19.6% [at 0.005 µM, 100% = signal doubled over neutral wells]
